The results in this text go back to PubChem BioAssay AID602410 (Johns Hopkins Ion Channel Center, 2012).

SMILES strings stand for the structures. The campaign covered roughly 340,000 compounds. About 2,800 (0.82%) were called active.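 How the source made its calls: active means B-score under library mean minus 4 SD, starting fluorescence ratio at most library mean plus 5 SD; inactive means the rest.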 This excerpt belongs to a sample that is enriched for actives.

In the experiment the target is Potassium channel subfamily K member 3 (Homo sapiens) (UniProt O14649). Description: blockers of TASK1 two-pore potassium channel – CHO cells, FluxOR thallium flux, B-score, primary screen (AID 602410).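 On B-score: more negative B-score means stronger inhibition of thallium flux through KCNK3.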 To be noted: CHO-KCNK3 thallium flux, FluxOR fluorescence, at 10 µM; active compounds read low.
Chain of Potassium channel subfamily K member 3 (Homo sapiens) (O14649 whole entry, looked up): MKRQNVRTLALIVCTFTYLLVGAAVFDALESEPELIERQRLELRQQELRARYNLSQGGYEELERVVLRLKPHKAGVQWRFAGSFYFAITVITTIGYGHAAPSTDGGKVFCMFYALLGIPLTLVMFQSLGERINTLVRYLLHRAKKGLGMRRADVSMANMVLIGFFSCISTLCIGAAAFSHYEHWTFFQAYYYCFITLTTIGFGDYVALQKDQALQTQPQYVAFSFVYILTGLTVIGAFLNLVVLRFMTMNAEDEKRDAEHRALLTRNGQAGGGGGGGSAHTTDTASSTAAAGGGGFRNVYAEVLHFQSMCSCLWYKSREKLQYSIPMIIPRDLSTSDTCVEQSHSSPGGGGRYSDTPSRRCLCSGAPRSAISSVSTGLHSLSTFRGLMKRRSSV
`COc1ccc(N2CCN(S(=O)(=O)c3ccc4c(c3)NC(=O)C(C)C(=O)N4)CC2)cc1` (centres undefined): the B-score entry was “inactive”.

For the molecule `C=CCN1CN(S(=O)(=O)c2ccc(OC)cc2)c2nc3ccccc3nc21`, the B-score result is “inactive”.

As for `COc1cccc(NC(=O)CN(C)C(=O)/C=C/c2cn(-c3ccccc3)nc2-c2cccs2)c1`, the B-score is -10.7 (active).

With `O=C(NNC1=C(C(=O)C(F)(F)F)CCC1)c1ccncc1`, the B-score result is “inactive”.

`COc1ccc(CCNC(=O)c2ccccc2OCc2ccccc2)cc1`: the B-score entry is “inactive”.

As to `Cc1c(S(=O)(=O)NC(C)c2ccccc2)c(=O)n(C)c(=O)n1C` (centres undefined), the B-score result is “inactive”.

In the case of `Cc1cc(Br)ccc1NC(=O)c1sc2ncn(CC(=O)N3CCN(c4ccccn4)CC3)c(=O)c2c1C`, the B-score result was “inactive”.

For the molecule `CC(O)c1nc2ccccc2n1Cc1ccc([N+](=O)[O-])cc1` (centres undefined), the B-score result was “inactive”.

On to `COc1ccc(Cl)cc1NC(=O)CN(C)C(=O)c1cc(-c2cccs2)nn1-c1ccccc1`, for which the B-score entry was “inactive”.

Turning to `COCCCNC(=O)CCc1nc2cccnc2n1Cc1ccc(OC)cc1`, the B-score entry is “inactive”.

As for `Cc1cc(C)c2cc(CN(Cc3nnnn3Cc3ccc(F)cc3)C3CCCC3)c(=O)[nH]c2c1`, the B-score result was “inactive”.

For the molecule `Clc1cccc(-c2nc(NCC3CCCO3)c3ccccc3n2)c1` (centres undefined), the B-score was -10.2 (active).

`COc1ccc(OCCNS(=O)(=O)Cc2ccccc2)cc1`: the B-score entry is “inactive”.

Turning to `O=C(NCCc1c[nH]c2ccccc12)c1cccc(Br)c1`, the B-score is -11.8 (active).

`CS/C(=C\C(=O)c1ccco1)Nc1ccccc1Cl`: the B-score was -11.4 (active).

For the molecule `O=S(=O)(NC1CCCCC1N1CCN(c2ccccc2F)CC1)c1ccccc1` (centres undefined), the B-score was -9.12 (active).

For the molecule `Cc1cc2c(=O)n(CC(=O)NCC(=O)Nc3ccc(C(C)C)cc3)cnc2s1`, the B-score entry was “inactive”.

For `O=C(O)c1ccccc1C(=O)NC1=NN(c2ccccc2)CC1`, the B-score result was “inactive”.

`Clc1ccc(CSc2nnc(/C=C/c3ccccc3)o2)c(Cl)c1`: the B-score entry is “inactive”.

For the molecule `CN1CCN(CCC(=O)N/N=C/C=C2\N(C)c3ccccc3C2(C)C)CC1`, the B-score entry was “inactive”.

As for `CCOC(=O)C1CCCN(C(=O)C2CCN(S(=O)(=O)c3ccc(Cl)c(C(F)(F)F)c3)CC2)C1` (centres undefined), the B-score result is “inactive”.

For the molecule `Cc1ccc(C(=O)NNC(=O)CSc2nnc3ccccn23)cc1`, the B-score entry was “inactive”.

Consider `COc1ccccc1-c1c(C#N)c(N)nc2c1CCC2`, for which the B-score result was “inactive”.

For the molecule `Fc1cc(Br)ccc1NC(=S)Nc1cccnc1`, the B-score entry was “inactive”.

As for `O=C(NCCc1csc(-c2ccccc2)n1)c1ccccc1F`, the B-score entry was “inactive”.

As for `CCC(C)(C)NC(=O)c1cc([N+](=O)[O-])ccc1N1CCCCC1`, the B-score result was “inactive”.

Take `COc1ccc(S(=O)(=O)NCCOc2ccccc2)cc1F`: the B-score entry was “inactive”.

Turning to `O=C(NC(=S)N1CCCCC1c1cccnc1)c1ccccc1` (centres undefined), the B-score result is “inactive”.

Regarding `Cc1c(C(=O)N2CCCc3ccccc32)sc2nc(-c3ccccc3)cn12`, the B-score is -9.27 (active).
